For 10 compounds, Potency and viability results are on record in PubChem BioAssay (NCATS).

A short description of test [1]: Quantitative High-Throughput drug screen in 47 multiple myeloma cell lines against the NCATS MIPE library collection: ARD_JJKsccE7 cell viability assay (AID 1918929). Put shortly:
(§1)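 Myeloma cells (500 per well) were exposed to MIPE 4.0 compounds by pin transfer and incubated 48 hours at 37C, 5% CO2. Viability was read as ATP by CellTiter-Glo luminescence, normalised to DMSO (100%) and media-only (0%) wells.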

The nature of test [2]: Quantitative High-Throughput drug screen in 47 multiple myeloma cell lines against the NCATS MIPE library collection: Karpas620_DSMZ cell viability assay (AID 1918959). Also: nearly all actives have a fitted effect of over 30% in size. The method, boiled down: (§2)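 Relative luminescence from CellTiter-Glo served as the viability signal, referenced to DMSO-treated (100%) and cell-free medium (0%) controls. Treatment lasted 48 hours at 37C with 500 cells per well.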

A short description of test [3]: Quantitative High-Throughput drug screen in 47 multiple myeloma cell lines against the NCATS MIPE library collection: KMM1_JCRB cell viability assay (AID 1918960). Also: nearly all actives have a fitted effect of over 30% in size. The method, boiled down:
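Viability screen: myeloma cells (500/well) incubated 48 h at 37 °C, humidified 5% CO2, with pinned library compounds; CellTiter-Glo added, luminescence read; DMSO wells set 100%, medium-only wells 0%.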

Test [4] can be described thus: Quantitative High-Throughput drug screen in 47 multiple myeloma cell lines against the NCATS MIPE library collection: Karpas417_ECACC cell viability assay (AID 1918961). The settings on record: Karpas417 myeloma viability, CellTiter-Glo ATP luminescence, 48 h; viability (% of DMSO): at 45.8 µM (top of the series). The method, boiled down:
as §2
(In general: In ATP-based viability assays light output follows the ATP content of the culture.)

Test [5] can be described thus: Quantitative High-Throughput drug screen in 47 multiple myeloma cell lines against the NCATS MIPE library collection: KHM11_PLB cell viability assay (AID 1918962). Also: nearly all actives have a fitted effect of over 35% in size. Put shortly:
as §2

A short description of test [6]: Quantitative High-Throughput drug screen in 47 multiple myeloma cell lines against the NCATS MIPE library collection: JIM1_ECACC cell viability assay (AID 1918964). The method, boiled down: as §1
Test [7] is described as follows: Quantitative High-Throughput drug screen in 47 multiple myeloma cell lines against the NCATS MIPE library collection: INA6_PLB cell viability assay (AID 1918965; also: nearly all actives have a fitted effect of over 55% in size). The method, boiled down: as §2
Test [8] is described as follows: Quantitative High-Throughput drug screen in 47 multiple myeloma cell lines against the NCATS MIPE library collection: JJN3_DSMZ cell viability assay (AID 1918966; also: nearly all actives have a fitted effect of over 50% in size). The method, boiled down: as §1
Test [9] in a line: Quantitative High-Throughput drug screen in 47 multiple myeloma cell lines against the NCATS MIPE library collection: H1112_PLB cell viability assay (AID 1918967; also: nearly all actives have a fitted effect of over 30% in size). The method, boiled down:
as §1

Test [10] in a line: Quantitative High-Throughput drug screen in 47 multiple myeloma cell lines against the NCATS MIPE library collection: KMS27_JCRB cell viability assay (AID 1918970). Also: nearly all actives have a fitted effect of over 30% in size. The method, boiled down:
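Luminescent ATP read-out (CellTiter-Glo, 5 min at room temperature) after 48 h compound exposure of 500 KMS27_JCRB cells per well; DMSO wells define full viability and media-only wells zero.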

Test [11] is described as follows: Quantitative High-Throughput drug screen in 47 multiple myeloma cell lines against the NCATS MIPE library collection: KMS12PE_JCRB cell viability assay (AID 1918972). Also: nearly all actives have a fitted effect of over 30% in size. The method, boiled down: as §2
A short description of test [12]: Quantitative High-Throughput drug screen in 47 multiple myeloma cell lines against the NCATS MIPE library collection: KMS21BM_JCRB cell viability assay (AID 1918974). Particulars: ATP luminescence, 48 h; viability: at 45.8 µM (top of the series) unless noted. Put shortly:
as §1

A short description of test [13]: Quantitative High-Throughput drug screen in 47 multiple myeloma cell lines against the NCATS MIPE library collection: KMS26_JCRB cell viability assay (AID 1918975). Also: nearly all actives have a fitted effect of over 45% in size. The method, boiled down: (§3)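 Steps: seed 500 cells per well; pin-transfer MIPE 4.0 library; incubate 48 h at 37C, 5% CO2, humidified; add CellTiter-Glo, 5 min room temperature; read luminescence.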
The nature of test [14]: Quantitative High-Throughput drug screen in 47 multiple myeloma cell lines against the NCATS MIPE library collection: MMM1_PLB cell viability assay (AID 1918976). Also: nearly all actives have a fitted effect of over 35% in size. The method, boiled down:
(§4)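 Readout: median RLU from CellTiter-Glo after 5 min at room temperature. Preceding step was 48 h drug treatment of 500 cells/well at 37 °C, 5% CO2, with DMSO-only and media-only control wells.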

A short description of test [15]: Quantitative High-Throughput drug screen in 47 multiple myeloma cell lines against the NCATS MIPE library collection: MOLP8_DSMZ cell viability assay (AID 1918977). Also: nearly all actives have a fitted effect of over 45% in size. The method, boiled down:
as §4

A short description of test [16]: Quantitative High-Throughput drug screen in 47 multiple myeloma cell lines against the NCATS MIPE library collection: NCIH929_DSMZ cell viability assay (AID 1918978). Also: nearly all actives have a fitted effect of over 35% in size. The method, boiled down:
as §4

The nature of test [17]: Quantitative High-Throughput drug screen in 47 multiple myeloma cell lines against the NCATS MIPE library collection: JIM3_ECACC cell viability assay (AID 1918963; also: nearly all actives have a fitted effect of over 35% in size). The method, boiled down: as §2
Test [18] is described as follows: Quantitative High-Throughput drug screen in 47 multiple myeloma cell lines against the NCATS MIPE library collection: KMS12BM_JCRB cell viability assay (AID 1918971). Also: nearly all actives have a fitted effect of over 35% in size. The method, boiled down: as §3
Test [19] is described as follows: Quantitative High-Throughput drug screen in 47 multiple myeloma cell lines against the NCATS MIPE library collection: KMS20_JCRB cell viability assay (AID 1918973). Also: nearly all actives have a fitted effect of over 45% in size. Put shortly: as §1
Test [20] is described as follows: Quantitative High-Throughput drug screen in 47 multiple myeloma cell lines against the NCATS MIPE library collection: Karpas25_ECACC cell viability assay (AID 1918968; also: nearly all actives have a fitted effect of over 35% in size). The method, boiled down:
as §1

Usually viability stands for a read-out of living cells in per cent, often relative to untreated cells.

Results filed as inconclusive are left out. Calls of active or inactive are those of the source. Calls follow the shape of the dose curve; as a rule, active = well fitted curve in the direction sought with a large enough effect; inconclusive = small, poorly fitted or top-dose-only effect, or another doubt; inactive = no such curve, though single readings can be large; an effect the other way counts as inactive or inconclusive.
Potency is read from the fitted curve at half-maximal effect.

In the case of `OC[C@H]1O[C@@H](n2cnc3c2NC=NC[C@@H]3O)C[C@H]1O`, the Potency entry in test [1], in test [3], in test [4], in test [5], in [6] and in [7] was “inactive” in each case. Besides, the Potency result in [11], in [13] and in test [15] was “inactive” throughout. The Potency in test [2] was 14.8 µM (active); in test [8], 23.5 µM (active); in test [9] it was 18.7 µM (active); in test [10] it was 13.2 µM (active); in test [12], 0.0042 µM (active); in test [14] it was 20.9 µM (active). The Potency in [16] is 26.4 µM (active).

Consider `CN(C)c1cc(NC(=O)CNC(C)(C)C)c(O)c2c1C[C@@H]1C[C@H]3[C@H](N(C)C)C(=O)C(C(N)=O)=C(O)[C@@]3(O)C(=O)C1=C2O`, for which the Potency entry in [1], in [2], in test [3], in test [4], in test [5] and in test [17] was “inactive” in each case. Moreover, the Potency entry in test [7], in [9], in [10], in [11], in [13] and in test [16] was “inactive” each time. The Potency in test [14] is 14.8 µM (active); in [15] it was 9.35 µM (active).

As for `Cc1cnc(C(=O)O)c[n+]1[O-]`, the Potency entry in test [1], in test [2], in test [3], in [4], in test [5] and in test [17] was “inactive” each time. The Potency result in [7], in test [9], in test [10], in test [11] and in test [16] was “inactive” each time. Moreover, the Potency in [14] was 3.32 µM (active).

Regarding `NS(=O)(=O)c1cccc2c1C(=O)c1cccc(O)c1C2=O`, the Potency is 0.264 µM (active) in test [1]; 0.148 µM (active) in test [2]; 0.264 µM (active) in test [3]; 0.148 µM (active) in [4]; 0.662 µM (active) in test [5]; 0.187 µM (active) in test [17]. The Potency is 0.209 µM (active) in [6]; 0.148 µM (active) in [7]; 0.264 µM (active) in test [8]; 0.526 µM (active) in test [9]; 0.209 µM (active) in test [10]; 1.05 µM (active) in test [18]. Besides, the Potency in test [11] was 0.264 µM (active); in test [19], 0.132 µM (active); in [12], 0.148 µM (active); in test [13] it was 0.662 µM (active); in [14] it was 0.264 µM (active); in [15] it was 0.296 µM (active).

As to `Clc1ccc(C(c2ccc(Cl)cc2)n2cc[n+](CC(OCc3ccc(Cl)cc3Cl)c3ccc(Cl)cc3Cl)c2)cc1` (stereo unspecified), the Potency is 11.8 µM (active) in test [1]; 9.35 µM (active) in test [2]; 8.33 µM (active) in test [3]; 8.33 µM (active) in test [4]; 10.5 µM (active) in test [5]; 8.33 µM (active) in test [6]. Also, the Potency is 8.33 µM (active) in test [7]; 20.9 µM (active) in test [8]; 11.8 µM (active) in test [9]; 7.43 µM (active) in test [20]; 7.43 µM (active) in test [10]; 23.5 µM (active) in test [18]. Further, the Potency is 7.43 µM (active) in test [11]; 8.33 µM (active) in test [19]; 8.33 µM (active) in [12]; 16.6 µM (active) in test [13]; 18.7 µM (active) in test [15]; 9.35 µM (active) in [16].

On to `CN1CCN(CCOc2cc(OC3CCOCC3)c3c(Nc4c(Cl)ccc5c4OCO5)ncnc3c2)CC1`, for which the Potency in test [1] was 18.7 µM (active); in test [2] it was 18.7 µM (active); in test [3] it was 14.8 µM (active); in [5], 18.7 µM (active); in test [17] it was 23.5 µM (active); in test [6], 20.9 µM (active). For the same compound, the Potency in test [7] is 2.96 µM (active); in [9] it was 23.5 µM (active); in test [20] it was 16.6 µM (active); in test [10] it was 16.6 µM (active); in test [11] it was 14.8 µM (active); in [19], 8.33 µM (active). The values for the Potency in test [12] and in test [15] were 1.87 µM (active) and 16.6 µM (active), respectively.

In the case of `Nc1ncnc2c1ncn2[C@@H]1O[C@H](CO)C[C@@H]1O`, the Potency result in test [1], in [2], in test [3], in [4], in test [17] and in test [7] was “inactive” throughout. The Potency entry in [9], in test [20], in test [10], in [11], in [19] and in test [13] was “inactive” each time.

For the compound `CS(=O)c1ccc(-c2nc(-c3ccc(F)cc3)c(-c3ccncc3)[nH]2)cc1` (stereo unspecified), the Potency in [1] was 42.9 µM (active); in test [2] it was 34 µM (active); in test [3], 34 µM (active); in [4], 3.82 µM (active); in [6], 34 µM (active); in test [7], 3.4 µM (active). Moreover, the Potency was 48.1 µM (active) in [9]; 8.55 µM (active) in test [20]; 21.5 µM (active) in test [10]; 21.5 µM (active) in test [11]; 5.4 µM (active) in test [16]. For the same compound, in [12], the viability is 1.55% [at 92.2 µM] (active).

Turning to `COc1cc2ncnc(Nc3ccc(F)c(Cl)c3)c2cc1OCCCN1CCOCC1`, the Potency in test [1] is 12.1 µM (active); in test [2], 6.79 µM (active); in [3], 8.55 µM (active); in [4], 3.4 µM (active); in test [5], 3.4 µM (active); in test [17], 13.6 µM (active). Also, the Potency in [6] is 5.4 µM (active); in test [7], 5.4 µM (active); in test [8], 42.9 µM (active); in [9], 1.52 µM (active); in test [20] it was 6.05 µM (active); in test [10] it was 13.6 µM (active). For the same compound, the Potency was 34 µM (active) in test [18]; 3.03 µM (active) in [11]; 3.4 µM (active) in test [19]; 38.2 µM (active) in test [13]; 48.1 µM (active) in test [15]; 4.29 µM (active) in test [16].

Take `COc1cc2nc(-c3ccc(N4CCN(C)CC4)cc3)nc(NCCN3CCOCC3)c2cc1OC`: the Potency is 0.296 µM (active) in test [1]; 0.118 µM (active) in test [2]; 0.0469 µM (active) in test [3]; 0.0166 µM (active) in test [4]; 0.235 µM (active) in [5]; 0.148 µM (active) in test [17]. Besides, the Potency in [6] was 0.166 µM (active); in test [7], 0.0372 µM (active); in [9], 1.48 µM (active); in test [20], 0.0105 µM (active); in test [10] it was 0.0332 µM (active); in [11] it was 0.209 µM (active). In addition, the Potency in [19] is 0.105 µM (active); in test [13], 0.0372 µM (active); in [14], 0.0743 µM (active); in test [15], 0.0418 µM (active); in test [16], 0.296 µM (active).
